For 58 variants, antigen binding call results are on record in the emibetuzumab library of Makowski et al. (2022).

The other results are listed elsewhere or left out. The hit rate among all sequences tested is not known here.

B1: VH:VL chains; a variant is named by its letters at X, in order (parent)
chain 1: QVQLVQSGAEVKKPGASVKVSCKASGYTFTDYXMHWVRQAPGQGLEWMGXVNPNXXXTTYNQKFEGRVTMTTDTSTSTAYMELRSLRSDDTAVYYCARXNXLDXWGQGTTVTVSS
chain 2: DIQMTQSPSSLSASVGDRVTITCSVSSSVSSIYLHWYQQKPGKAPKLLIYSTSNLASGVPSRFSGSGSGTDFTLTISSLQPEDFATYYCQVYSGYPLTFGGGTKVEIK

This test covers variants of B1. The test can be described thus: yeast display scFab, FACS + sequencing. As to conditions: with MET. A digest of the protocol:
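A yeast surface library of scFab variants carrying heavy-chain CDR mutations went through two magnetic enrichment rounds on Protein A beads coated with HGFR-Fc, then FACS. For sorting, cells were labelled for 3 h at room temperature with 1 nM HGFR-Fc and anti-Myc in PBSB containing 1% milk, and the top 50% of antigen-positive cells were gated. Input and round-3 sorted populations were deep sequenced in two replicates. A sequence was called an antigen binder if it appeared in both antigen-positive samples and a non-binder if it appeared only in the input.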
For the variant DAGGADAV, the antigen binding call is “no binding”. Take DEGGTDWY: the antigen binding call is recorded as “no binding”. Take YKRESAGY: the antigen binding call was “binds”. On to YTRGAAGY, for which the antigen binding call is on record as “no binding”.

On to YKRRDAVY, for which the antigen binding call was “no binding”. For the variant YKRGDAGY, the antigen binding call is reported as “binds”.

As for YARETDVV, the antigen binding call is listed as “no binding”.

For DGARNAGV, the antigen binding call is “no binding”. Consider VTGTGSSA, for which the antigen binding call is on record as “no binding”.

With YRKGGAAS, the antigen binding call is “binds”. With FRKGGAGS, the antigen binding call is “binds”.

Turning to YRKGGAGS, the antigen binding call is “binds”. With YRKGGFSS, the antigen binding call is given as “no binding”. As to FRKRSFSS, the antigen binding call was “no binding”. With ARRGSDVA, the antigen binding call is listed as “no binding”.

Take YRRGSAVA: the antigen binding call is given as “binds”. In the case of YRRGGAAA, the antigen binding call is “binds”. With YRTEGAVA, the antigen binding call was “binds”. With YETGAAAA, the antigen binding call is recorded as “no binding”. Take DREEGAVA: the antigen binding call is reported as “no binding”. As to YTRGADGA, the antigen binding call is “no binding”. As to YRRGAAAA, the antigen binding call is reported as “binds”. Turning to DETGGDWF, the antigen binding call is listed as “no binding”. As for VEEEGDWV, the antigen binding call is “no binding”. Consider VTGTGDWF, for which the antigen binding call is reported as “no binding”. With YRRGGAVA the entry was “binds”; with YREKAAWA, “no binding”. Take YTRGADWA: the antigen binding call was “no binding”. With YRRGSAWA the entry was “binds”; with YRRGAAWA, “binds”; with YRRGGAWA, “binds”. On to DEGGDDAA, for which the antigen binding call is “no binding”.

On to VKGRADSA, for which the antigen binding call is on record as “no binding”. Regarding VEKTGVGA, the antigen binding call was “no binding”. On to YAAKTAAA, for which the antigen binding call is listed as “no binding”. For the variant DRAGDAAA, the antigen binding call was “no binding”. Turning to YRAESAAA, the antigen binding call was “binds”. As for YRAKGAAA, the antigen binding call is listed as “binds”. Consider YRAGTAAA, for which the antigen binding call was “binds”. YRAGSAAA: the antigen binding call is “binds”.

Consider YEAGTAVA, for which the antigen binding call is reported as “no binding”.

Take VAEGGYAV: the antigen binding call is “no binding”.

Consider VTAEDFGV, for which the antigen binding call is “no binding”.

For the variant AARADAVA, the antigen binding call was “no binding”. Turning to DGGKNDLA, the antigen binding call was “no binding”. For the variant YKGRGSWF, the antigen binding call is “binds”. As for VEGRGDVF, the antigen binding call is on record as “no binding”.

As to VTGRGDVF, the antigen binding call was “no binding”. Consider VKGRGDSF, for which the antigen binding call was “no binding”. Under YGGRGSWV stands “no binding”; under VKEKGSLF, “binds”; under DKGRGSSA, “no binding”. With VKGRGSSF the entry was “binds”.

For the variant VKEKGDSA, the antigen binding call is reported as “no binding”. With VKEKGYLV the entry was “no binding”. Take YAGRGDWF: the antigen binding call is reported as “no binding”.

As to VKGRGSVF, the antigen binding call is on record as “binds”. Regarding VTTRADVV, the antigen binding call is given as “no binding”.
